Screens (PubChem BioAssay)
IDH1 R132H inh – human IDH1 R132H inhibition. Potency, µM (top dose mostly 76.6 µM), most hits filed as inhibitors. IDH1-R132H enzyme, NADPH consumption, diaphorase/resazurin fluorescence. O75874. AID 602179. 390,000 tested, 0.093% active; note: nearly all actives have a fitted effect of over 65% in size
Target sequence (O75874 whole entry R132H, stated change not applied): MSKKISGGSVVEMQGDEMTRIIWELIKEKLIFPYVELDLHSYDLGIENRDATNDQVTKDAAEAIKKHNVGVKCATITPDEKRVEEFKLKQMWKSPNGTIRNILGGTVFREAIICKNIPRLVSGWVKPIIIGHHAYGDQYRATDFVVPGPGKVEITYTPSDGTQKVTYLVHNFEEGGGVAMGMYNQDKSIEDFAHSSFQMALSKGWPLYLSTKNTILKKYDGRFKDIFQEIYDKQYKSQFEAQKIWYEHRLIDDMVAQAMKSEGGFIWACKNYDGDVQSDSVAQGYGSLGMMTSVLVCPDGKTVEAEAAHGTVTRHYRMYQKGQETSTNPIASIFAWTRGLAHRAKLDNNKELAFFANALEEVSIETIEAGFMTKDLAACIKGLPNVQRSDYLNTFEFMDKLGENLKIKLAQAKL
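IDH1-R132H (0.5 ug/mL) preincubated 30 min with compound, then NADPH (0.016 mM) and alpha-KG (2 mM) added; 80 min at RT, pH 7.5. Remaining NADPH coupled via diaphorase/resazurin to fluorescence (540/590 nm); concentration-response curves normalized to no-enzyme control.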
Integrin act MD – integrin-mediated muscular dystrophy alleviation activation. alpha7betagal myoblasts, beta-gal FDG fluorescence, 48 h. 350,000 tested, 0.064% active. Potency, µM (series often up to 38.3 µM), actives largely listed as activators. AID 624291; note: nearly all actives have a fitted effect of over 60% in size
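Alpha7betagal+/- myoblasts (passage 13) were plated 16-24 hr, then exposed to compounds (1:260 dilution of DMSO stock) for 48 hours at 37C. After MPER lysis, β-galactosidase reporter activity was read as FDG fluorescence (ex 480/em 540) after 30 minutes.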
DRD3 agonist – D3 dopamine receptor (human) agonism. D3R DiscoveRx beta-arrestin cells, luminescence, 90 min. 410,000 tested, 0.58% active. P35462. max activation, %. AID 652048; in the data active = max activation above about 30%
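Agonist mode: compounds and dopamine controls were applied to plated cells for 90 min at 37 degrees C after an overnight attachment at 1500 cells/well. Luminescent read-out followed 30 - 60 minutes at room temperature with DiscoveRx detection reagent.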
B2AR arrestin – beta2AR (human) beta-arrestin recruitment activity | P07550 | beta-arrestin recruitment to beta2AR, cell-based reporter | Potency, µM (doses to about 46.1 µM), hits mostly activators | 330,000 tested, 0.02% active; note: nearly all actives have a fitted effect of over 65% in size
DRD3 antagonist – blocks the human D3 dopamine receptor. AID 652054. max response, negative = inhibition, %. P35462. 360,000 tested, 2.5% active. D3R cells, DiscoveRx beta-arrestin luminescence, antagonist mode; hits give low values; in the data active = max response below about -50%; inconclusive = no clear call, values can overlap the other calls
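Cells expressing the human receptor were seeded at 1500 cells/well, incubated overnight at 37 degrees C in 5% CO2, then exposed to library compounds with dopamine controls for 90 minutes at 37 degrees C before luminescent detection.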
Resorufin autofl – autofluorescence interference, mutant IDH1 hit counter-screen | shares compounds with IDH1 R132H inh | Resorufin detection reagent fluorescence interference, cell-free | inhibition of signal, % at 51.2 µM | 750 tested, under 10 active | AID 623980
WT IDH1 inh – selectivity of mutant IDH1 inhibitors: human wild-type IDH1; shares compounds with IDH1 R132H inh; 750 tested, 9% active; WT IDH1 enzyme, NADPH diaphorase/resazurin fluorescence; Potency, µM (top dose mostly 115 µM), usual class: inhibitors; AID 623995; note: nearly all actives have a fitted effect of over 55% in size
Target sequence (O75874 whole entry, looked up): as the sequence (O75874 whole entry R132H, stated change not applied) above, with H132R counted along it
IDH1 R132H conf – mutant IDH1 (human) inhibition, confirmed | shares compounds with IDH1 R132H inh | IDH1 R132H enzyme, NADPH diaphorase/resazurin fluorescence | Potency, µM (series often up to 76.6 µM), most hits filed as inhibitors | 750 tested, 83% active | AID 624002; note: nearly all actives have a fitted effect of over 50% in size
Each line names hits and unclear results; the compound was inactive in the other large screens (follow-up assays come after a bar, where shown). Sampled rows, rich in hits. Any-hit rate of the full collection: about 2.9%. Unless noted, calls come from the whole dose curve; as a rule, active = well fitted curve in the direction sought with a large enough effect; inconclusive = small, poorly fitted or top-dose-only effect, or another doubt; inactive = no such curve, though single readings can be large; an effect the other way counts as inactive or inconclusive.

COc1ccc(C(=O)N(Cc2ccccc2)Cc2cc3cc4c(cc3[nH]c2=O)OCCO4)cc1	none
O=C1NC[C@H](Cc2ccccc2)N(C[C@H]2CCCN2C[C@H](Cc2ccccc2)N2C[C@H](Cc3ccc(O)cc3)N(CC3CCCCCC3)C(=O)C2=O)C1=O	IDH1 R132H inh inconclusive (no result: B2AR arrestin) | Resorufin autofl inactive | WT IDH1 inh inactive | IDH1 R132H conf 10µM
CC(C)c1ccc(S(=O)(=O)N2CCN(CCC(=O)Nc3ccc(N(C)C)cc3)CC2)cc1	IDH1 R132H inh 46µM | Resorufin autofl inactive | WT IDH1 inh inactive | IDH1 R132H conf 22µM
COC(=O)C1=C(C)N(Cc2ccccc2)C(=NCC(C)C)N[C@H]1c1cccc(C(F)(F)F)c1	none
CCn1c(=N)c(S(=O)(=O)c2ccccc2)cc2c(=O)n3ccccc3nc21	none
Oc1c(Br)cc(Cl)cc1C=Nc1ccc(N2CCOCC2)cc1	none
Cc1ccc(N2CSC3=C(C#N)C(c4cccs4)CC(=O)N3C2)cc1 (configuration not stated)	none
N#Cc1nc(-c2ccc(COc3ccccc3)o2)oc1NCc1cccnc1	none (no result: Integrin act MD, B2AR arrestin, DRD3 antagonist)
CC(C)=CCc1c(O)cc(O)c2c(=O)c3c(CC=C(C)C)c(O)ccc3oc12	IDH1 R132H inh 45µM (no result: B2AR arrestin) | Resorufin autofl inactive | WT IDH1 inh inactive | IDH1 R132H conf 40µM
CCc1ccc(-c2cc(C)no2)cc1S(=O)(=O)NCCN1CCC(C)CC1	none
O=c1c2ccccc2nc(/C=C/c2cccnc2)n1CCc1ccccc1	IDH1 R132H inh 52µM | Resorufin autofl inactive | WT IDH1 inh inactive | IDH1 R132H conf 45µM
COc1ccc(CCn2c(=N)c(S(=O)(=O)c3ccccc3)cc3c(=O)n4ccccc4nc32)cc1	none
Cc1ccc(N(C(=O)c2snc(C(N)=O)c2N)C(C(=O)NC2CCCC2)c2ccco2)cc1 (configuration not stated)	IDH1 R132H inh inconclusive | Resorufin autofl inactive | WT IDH1 inh inactive | IDH1 R132H conf 28µM
COc1ccc(N(C(=O)c2cnccn2)C(C(=O)NC2CCCCC2)c2ccccc2)cc1 (configuration not stated)	IDH1 R132H inh inconclusive | Resorufin autofl inactive | WT IDH1 inh inactive | IDH1 R132H conf 35µM
C=CCc1cccc2cc(C(=O)NCCc3c(C)[nH]c4c(C)cccc34)c(=O)oc12	none (no result: Integrin act MD, B2AR arrestin, DRD3 antagonist)
Cc1ccc(OCC(=O)Nc2nnc(SCc3cc(=O)n4cc(C)ccc4n3)s2)cc1	none (no result: Integrin act MD, B2AR arrestin, DRD3 antagonist)
Nc1cccc2c1C(=O)N(C(=O)/C=C/c1cccc(F)c1)C2=O	DRD3 antagonist inconclusive
CCN1CCOC(=O)C1CC(=O)Nc1cc(Cl)ccc1C (configuration not stated)	none (no result: Integrin act MD, B2AR arrestin, DRD3 antagonist)
CCC(=O)NCCn1ccc2ccccc21	none
Cc1ccccc1/C=C/C(=O)c1ccc([N+](=O)[O-])o1	IDH1 R132H inh inconclusive, DRD3 antagonist -58 | Resorufin autofl inactive | WT IDH1 inh 40µM | IDH1 R132H conf inconclusive
CCCCCn1c(=N)c(S(=O)(=O)c2ccccc2)cc2c(=O)n3ccccc3nc21	IDH1 R132H inh 20µM (no result: Integrin act MD, B2AR arrestin, DRD3 antagonist) | Resorufin autofl inactive | WT IDH1 inh inactive | IDH1 R132H conf 7.9µM
CCOC(=O)[C@@](C)(N)Cc1ccc(O)c(O)c1	none (no result: IDH1 R132H inh, Integrin act MD, B2AR arrestin, DRD3 antagonist)
CCn1c(C)cs/c1=N\S(=O)(=O)c1ccccc1	none
CN1CCC(N(C)S(=O)(=O)c2ccc(Cl)cc2)CC1	none
CCN1C(=NCc2cc(OC)c(OC)c(OC)c2)N[C@@H](c2ccccc2)C(C(=O)OC)=C1C	DRD3 antagonist inconclusive
CCOC(=O)C1CCCN(C(=O)c2ccc3c(c2)N(Cc2cccc(Cl)c2)C(=O)c2ccccc2S3(=O)=O)C1 (configuration not stated)	none (no result: Integrin act MD, B2AR arrestin, DRD3 antagonist)
COc1cc(C(=S)N2CCN(C(c3ccccc3)c3ccccc3)CC2)cc(OC)c1O	IDH1 R132H inh inconclusive | Resorufin autofl inactive | WT IDH1 inh inactive | IDH1 R132H conf 22µM
CCOC(=O)c1ccc(NC(=O)CCn2c(=O)c3cccn3c3cccnc32)cc1	none (no result: Integrin act MD, B2AR arrestin, DRD3 antagonist)
CCOC(=O)c1ccccc1NC(=O)c1ccc2c(SCC(=O)O)c3c(nc2c1)CCCC3	IDH1 R132H inh 41µM | Resorufin autofl inactive | WT IDH1 inh 71µM | IDH1 R132H conf 16µM
COc1cc(C2(c3ccc(O)c(OC)c3)C(=O)Nc3c(Br)cc(Br)cc32)ccc1O	IDH1 R132H inh 52µM (no result: B2AR arrestin) | Resorufin autofl inactive | WT IDH1 inh inconclusive | IDH1 R132H conf 40µM
O=C(NC1CCCCC1)C(c1ccc(F)cc1)N(C(=O)c1cccs1)c1ccc2c(c1)OCO2 (configuration not stated)	IDH1 R132H inh inconclusive | Resorufin autofl inactive | WT IDH1 inh inactive | IDH1 R132H conf 7.9µM
COc1cc(Cl)c(C)cc1NC(=O)c1ccc2c(SCC(=O)O)c3c(nc2c1)CCCC3	IDH1 R132H inh inconclusive | Resorufin autofl inactive | WT IDH1 inh inconclusive | IDH1 R132H conf 28µM
CCCn1c(=N)c(S(=O)(=O)c2ccccc2)cc2c(=O)n3ccccc3nc21	IDH1 R132H inh 40µM | Resorufin autofl inactive | WT IDH1 inh inactive | IDH1 R132H conf 20µM
O=C(c1cnn(-c2ccc(F)cc2)c1-n1cccc1)N1CCN(c2ccccc2)CC1	none (no result: Integrin act MD, B2AR arrestin, DRD3 antagonist)
COc1cc(N(C(=O)Cc2cccs2)C(C(=O)NC2CCCCC2)c2ccc(C)cc2)ccc1-n1cnnn1 (configuration not stated)	IDH1 R132H inh 23µM | Resorufin autofl inactive | WT IDH1 inh inactive | IDH1 R132H conf 7.1µM
CN1CCN(c2nc(N3CCN(CCO)CC3)nc3ccccc23)CC1	none
CCOc1ccc(CCNC(=O)CCc2c(C)nc3cc(-c4ccccc4OC)nn3c2C)cc1	none (no result: Integrin act MD, B2AR arrestin, DRD3 antagonist)
CCC(=O)C1=C(c2ccc(Cl)cc2)N(C(=O)CC)n2c(C)nnc2S1	IDH1 R132H inh 45µM (no result: Integrin act MD, B2AR arrestin, DRD3 antagonist) | Resorufin autofl inactive | WT IDH1 inh inactive | IDH1 R132H conf 14µM
